Shown are actives, neighbours in structure and some others; about 7.4% of the full set was active somewhere.
Rab9 prom act = Rab9 promoter activation; Huh7 Rab9 promoter-luciferase reporter, luminescence, 24 h; Potency, µM (highest dose often 9.22 µM), for inactives: top-dose activation, negative = inhibition, usual class: activators; 2.8% of 320,000 active; also: % of control where 0% means no effect; nearly all actives have a fitted effect of over 60% in size
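Quantitative HTS format; Huh7 Rab9-luciferase reporter cells (1500/well) receive compound 2 h post-plating, incubate 24 h at 37 °C, then get luciferase reagent for 10 min before luminescence reading.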
FLuc modulator = firefly luciferase modulation, counter-screen for miR-21 project | AID 588342 | Potency, µM (titrated, usually from 57.5 µM), inactives show at the top dose activity change, negative = inhibition, actives largely listed as inhibitors | purified FLuc, Km substrates, luminescence inhibition | 6.9% of 360,000 active | P08659;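 also: plate controls were vehicle for no effect and reference inhibitor for full effect; nearly all actives have a fitted effect of over 55% in size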
Target sequence (P08659 whole entry, looked up): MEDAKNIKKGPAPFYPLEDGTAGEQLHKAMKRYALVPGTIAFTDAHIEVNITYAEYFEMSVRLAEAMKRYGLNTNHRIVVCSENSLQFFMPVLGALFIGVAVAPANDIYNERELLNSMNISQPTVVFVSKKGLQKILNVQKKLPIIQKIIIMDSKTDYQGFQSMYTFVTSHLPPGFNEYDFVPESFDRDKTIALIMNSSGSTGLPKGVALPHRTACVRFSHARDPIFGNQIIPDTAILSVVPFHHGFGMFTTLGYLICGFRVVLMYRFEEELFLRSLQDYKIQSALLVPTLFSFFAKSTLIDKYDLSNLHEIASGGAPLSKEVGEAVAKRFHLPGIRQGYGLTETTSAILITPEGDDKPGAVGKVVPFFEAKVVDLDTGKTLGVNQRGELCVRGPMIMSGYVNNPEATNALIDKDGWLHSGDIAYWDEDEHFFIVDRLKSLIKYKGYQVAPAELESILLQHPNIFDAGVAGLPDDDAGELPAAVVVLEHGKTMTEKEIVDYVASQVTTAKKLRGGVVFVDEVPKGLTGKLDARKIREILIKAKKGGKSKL
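Purified P. pyralis luciferase, 10 nM final, with Km-level 10 uM D-luciferin and 10 uM ATP in 50 mM Tris acetate pH 7.5, 10 mM Mg acetate, 0.01% Tween-20, 0.05% BSA; 6-point qHTS titration about 60 µM downward; luminescence read.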
ELG1 genotox = genotoxicity induction in ELG1-luciferase HEK293T cells; HEK293T ELG1-luciferase reporter, luminescence, 16 h; Potency, µM (titrated, usually from 46 µM), inactives show at the highest dose activity change, positive = activation, hits mostly activators; 1.3% of 330,000 active; also: % of control where 0% means no effect; nearly all actives have a fitted effect of over 60% in size
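Genotoxicity was scored as increased ELG1-luciferase reporter signal, measured by ONE-Glo luminescence (30 min, room temperature). Compound or vehicle exposure of the HEK293T reporter cells lasted 16 hr at 37°C.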
NPC1 promoter act = activators of NPC1 promoter | Huh7 NPC1 promoter luciferase reporter, 24 h | Potency, µM (doses to about 9.22 µM), without a hit: at the highest dose activation, usual class: activators | 2.4% of 320,000 active | AID 485313; also: % of control where 0% means no effect; nearly all actives have a fitted effect of over 60% in size
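In 1536-well qHTS, Huh7 cells harboring an NPC1 promoter–luciferase construct received compound for 24 h; activation was quantified by luminescence following luciferase reagent addition.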
SMN2 splice up = enhancers of SMN2 splice variant expression. 2.8% of 210,000 active. Potency, µM (doses to about 46.1 µM), for inactives: top-dose activity change, positive = activation, actives largely listed as activators. HEK293 SMN2-luciferase splicing reporter, luminescence, 30-36 h; also: % of control where 0% means no effect; nearly all actives have a fitted effect of over 55% in size
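HEK293 cells carry an SMN2 minigene-luciferase reporter in which exon 7 inclusion puts luciferase in frame. Cells were seeded at 2000 cells/well, attached for 10-12 hours, then exposed to compounds for 30-36 hours at 37C before ONE-Glo luminescence.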
* = called active by the depositor; u = inconclusive; x = no result given; [ ] = remark or other dose. Calls follow the shape of the dose curve; as a rule, active = well fitted curve in the direction sought with a large enough effect; inconclusive = small, poorly fitted or top-dose-only effect, or another doubt; inactive = no such curve, though single readings can be large; an effect the other way counts as inactive or inconclusive. Potency is read from the fitted curve at half-maximal effect.

SMILES	Rab9 prom act	FLuc modulator	ELG1 genotox	NPC1 promoter act	SMN2 splice up
Cc1ccc2oc(C(=O)N3CCCCCC3)c(C)c2c1	x	15µM*	18µM*	2.2µM*	x
COc1ccc(Nc2n[nH]c(C)c2[N+](=O)[O-])cc1	3.5µM*	u	u	22%	29%
Cc1ccc(C(=O)C(C)OC(=O)C2CCN(c3ccc(C(F)(F)F)cn3)CC2)cc1C (stereo not given)	1%	-43%	6%	3%	x
Cn1c(-c2nonc2N)nc2ccccc21	-2%	3%	-5%	0%	x
CC/C(=N\Nc1ccccc1[N+](=O)[O-])c1ccc(O)cc1	0%	27µM*	10%	6%	x
O=c1c2[nH]c3ccccc3c2ncn1C1CCCCC1	u	u	u	4.5µM*	2%
Cc1cnc(NC(=O)Cc2ccc(C)c(C)c2)s1	6%	-2%	7%	11%	x
O=C(N/N=C/c1cccc(Oc2ccccc2)c1)c1cc[n+]([O-])cc1	-4%	u	2%	0%	1%
CC(=O)c1c(CC(=O)O)[nH]n(-c2nc3ccccc3s2)c1=O	u	12µM*	10%	21%	-22%
O=C(COc1ccc(Cl)cc1Cl)Nc1cccnc1	-5%	6.7µM*	u	18%	-9%
CC(C)c1ccc(OC(=O)c2cc(-c3ccc4c(c3)OCCO4)on2)cc1	x	-19%	x	x	x
CCOC(=O)Cc1ccc(NC(=O)c2ccc(C(C)(C)C)cc2)cc1	-21%	1.1µM*	-16%	-17%	-107%
N#CCSc1ncccc1-c1nc2ccccc2[nH]1	15%	-16%	0%	3%	-14%
COCc1ccc(CN2CCCC(C(=O)Nc3ccc(-c4cscn4)cc3)C2)o1 (stereo not given)	-3%	-4%	0%[9.26 µM]	2%	x
O=C(CSc1nc(-c2ccc(F)cc2)cs1)Nc1ccccn1	-3%	-1%	7%	-1%	-13%
CN(C)c1ccc(-c2nc3ccccn3c2Nc2ccc3c(c2)OCCO3)cc1	x	2.4µM*	x	x	u
Cc1sc2c(c1C)c(=O)n(-c1ccc(Cl)cc1)c(=O)n2CC(=O)c1ccccc1	x	6%	x	x	0%
COC(=O)c1cc2sccc2n1Cc1c(C)cc(C)cc1C	x	7%	x	x	8%
CN(C)c1ccc(C(=O)/C=C/c2ccccc2)cc1	3.2µM*	1.2µM*	u	4µM*	22µM*
CCOC(=O)C1CCCN(C2CC(=O)N(c3ccc(N4C(=O)CC(N5CCCC(C(=O)OCC)C5)C4=O)cc3)C2=O)C1 (stereo not given)	1%	4%	-4%	-3%	11%
CCC(=O)N1CCN(c2ccc(NC(=O)c3ccco3)cc2)CC1	29%	u	u	25%	x
CCOC(=O)CNC(=O)N1CCc2cc(S(=O)(=O)N3CCC(C)CC3)ccc21	x	-1%	x	x	0%
O=[N+]([O-])c1ccc(NCCCNS(=O)(=O)c2ccccc2)c(Cl)c1	0%	2%	-4%	3%	-28%
COc1ccc(C2/C=C\CN(C(=O)c3ccc(C)cc3)[C@H](Cc3ccccc3)C(=O)N2Cc2ccc(F)cc2)cc1 (stereo not given in full)	-6%	-1%	-5%	-11%	x
CC(C)(C)c1ccc(-c2noc(CNC(=O)c3ccco3)n2)cc1	6%	15µM*	10%	0%	x
SMILES	Rab9 prom act	FLuc modulator	ELG1 genotox	NPC1 promoter act	SMN2 splice up
COc1ccc2c(c1OC)C(=O)N(c1ccccn1)C2	2.2µM*	11µM*	9.2µM*	3.2µM*	11µM*
O=C(Nc1ccc(NC(=O)c2cccs2)cc1)c1ccc(Br)cc1	x	-5%	x	x	6%
COc1ccc(-n2ncc3c2CC(C)(C)CC3NC(=O)Cc2nonc2C)cc1 (stereo not given)	-1%	1%	-2%	-3%	x
N#C/C(=N\Nc1ccc(Cl)cc1)C(=N)N1CCCCCC1	0.32µM*	0.95µM*	1.8µM*	0.4µM*	3.5µM*
O=C(/C=C/c1ccccc1)c1ccc(O)cc1	x	x	x	x	-4%
O=C(Nc1nccs1)Oc1ccccc1	-5%	-4%	0%	1%	-1%
COc1ccc(CNC(=O)CSc2ccsc2[N+](=O)[O-])cc1	2.2µM*	17µM*	u	u	u
O=c1[nH]c(COc2ccc(Br)cc2Cl)nc2ccccc12	3.5µM*	1.9µM*	7.3µM*	3.2µM*	x
Cc1cc(C)cc(OC(C)C(=O)Nc2ccc(S(=O)(=O)Nc3cc(C)nc(C)n3)cc2)c1 (stereo not given)	1%	2%	-3%	-5%	x
O=C(/C=C/c1ccc2c(c1)OCCCO2)c1ccc2ccccc2c1O	u	2.7µM*	u	3.2µM*	-34%
COC(=O)c1cccc(N2CCCC2=O)c1	-1%	3%	0%	0%	x
O=C(Nc1ccccc1)Nc1ccc(C(=O)N2CCOCC2)cc1	1%	13µM*	u	u	20µM*
CCOC(=O)c1ccc(NC(=O)CC2C(=O)N(c3ccc(C)cc3)C(=O)N2C2CCCC2)cc1 (stereo not given)	x	-1%	x	x	x
CC(C)(C)c1ccc(OCC(=O)NNC(=S)NC(=O)c2ccco2)c(Br)c1	3%	9.5µM*	1%	-4%	x
CC(=O)Nc1nc(C)c(-c2csc(Nc3cccc(C(C)=O)c3)n2)s1	0.71µM*	u	0%	-20%	x
Cc1ccc(C(=O)O/N=C/c2ccc(N(C)C)cc2)cc1	20%	u	13%	1%	x
Cc1occc1C(=O)Nc1cccc2ccccc12	1.6µM*	2.7µM*	5.8µM*	2µM*	3.2µM*
COc1cc(C)ccc1OCc1cc(C(=O)N(Cc2c(C)nn(C)c2C)C2CC2)no1	u	12µM*	14%	u	x
CCc1ccc(OC(=O)CSc2nnc(-c3ccc4c(c3)OCO4)o2)cc1	x	-1%	x	x	x
NS(=O)(=O)c1ccc(NC(=O)COC(=O)CNC(=O)C23CC4CC(CC(C4)C2)C3)cc1	1%	-10%	2%	-1%	2%
Cc1ccc(NC(=O)c2cc(-c3ccc(C)o3)nc3ccccc23)cc1	9%	u	5%	1%	10%
COc1ccc(C(=O)c2oc3ccc(OC)cc3c2N)cc1	2.8µM*	7.6µM*	13µM*	2.8µM*	14µM*
Fc1ccc(F)c(C2=NNC(=Nc3ccccc3F)SC2)c1	30%	12µM*	u	u	-22%
CCOC(=O)C1CCN(C(=O)CNC(=O)c2nn(-c3ccc(OC)cc3)c(=O)c3ccccc23)CC1	26%	2.7µM*	-3%	24%	x
CC1(C)CC(NC(=O)C23CCC(C)(C2Br)C3(C)C)CC(C)(C)N1 (stereo not given)	-3%	-2%	1%	2%	x
O=C(Nc1cccc(Cl)c1)Nc1nc(-c2ccc(Cl)cc2)cs1	-9%	-2%	-2%	-7%	-46%
CN(C)/C=N/c1ncnc2c1cnn2-c1ccc(C(F)(F)F)cn1	u	11µM*	u	2.5µM*	14µM*
CCOc1ccc2nc(N3CCCC(C(=O)NCCCOC)C3)sc2c1 (stereo not given)	x	12µM*	x	x	14µM*
CCCS(=O)(=O)Nc1cc(-c2cn3ccc(C)cc3n2)ccc1C	x	9.5µM*	x	x	15%
